# Tests used:
# [1] = target: Tyrosine-protein kinase SYK (Homo sapiens) (UniProt P43405); settings: at 1 µM
# [2] = target: T1, Tyrosine-protein kinase Tec (Homo sapiens) (UniProt P42680); settings: at 0.1 µM
# T1 sequence (whole entry): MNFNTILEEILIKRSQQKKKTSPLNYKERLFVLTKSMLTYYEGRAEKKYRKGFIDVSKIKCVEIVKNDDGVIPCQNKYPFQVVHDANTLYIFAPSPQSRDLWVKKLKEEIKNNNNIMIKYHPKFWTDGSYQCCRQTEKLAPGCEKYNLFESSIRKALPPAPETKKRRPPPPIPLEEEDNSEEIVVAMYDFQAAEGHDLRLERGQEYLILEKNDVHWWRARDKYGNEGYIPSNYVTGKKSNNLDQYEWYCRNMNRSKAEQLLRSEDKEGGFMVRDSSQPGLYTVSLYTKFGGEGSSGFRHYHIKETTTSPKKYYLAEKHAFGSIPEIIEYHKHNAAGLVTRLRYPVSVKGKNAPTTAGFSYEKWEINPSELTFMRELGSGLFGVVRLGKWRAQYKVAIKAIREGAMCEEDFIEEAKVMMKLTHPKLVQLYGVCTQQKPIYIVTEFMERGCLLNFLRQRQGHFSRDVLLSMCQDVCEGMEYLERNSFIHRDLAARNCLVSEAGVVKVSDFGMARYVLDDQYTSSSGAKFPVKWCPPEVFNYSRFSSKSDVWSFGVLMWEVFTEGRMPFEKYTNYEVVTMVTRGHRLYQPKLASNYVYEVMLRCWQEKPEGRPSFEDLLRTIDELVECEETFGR
# [3] = target: T1, Tyrosine-protein kinase Tec (Homo sapiens); settings: at 1 µM
# [4] = target: Angiopoietin-1 receptor (Homo sapiens) (UniProt Q02763); settings: at 0.1 µM
# [5] = target: Angiopoietin-1 receptor (Homo sapiens) (UniProt Q02763); settings: at 1 µM
# [6] = target: T2, Non-receptor tyrosine-protein kinase TNK1 (Homo sapiens) (UniProt Q13470); settings: at 0.1 µM
# T2 sequence (whole entry): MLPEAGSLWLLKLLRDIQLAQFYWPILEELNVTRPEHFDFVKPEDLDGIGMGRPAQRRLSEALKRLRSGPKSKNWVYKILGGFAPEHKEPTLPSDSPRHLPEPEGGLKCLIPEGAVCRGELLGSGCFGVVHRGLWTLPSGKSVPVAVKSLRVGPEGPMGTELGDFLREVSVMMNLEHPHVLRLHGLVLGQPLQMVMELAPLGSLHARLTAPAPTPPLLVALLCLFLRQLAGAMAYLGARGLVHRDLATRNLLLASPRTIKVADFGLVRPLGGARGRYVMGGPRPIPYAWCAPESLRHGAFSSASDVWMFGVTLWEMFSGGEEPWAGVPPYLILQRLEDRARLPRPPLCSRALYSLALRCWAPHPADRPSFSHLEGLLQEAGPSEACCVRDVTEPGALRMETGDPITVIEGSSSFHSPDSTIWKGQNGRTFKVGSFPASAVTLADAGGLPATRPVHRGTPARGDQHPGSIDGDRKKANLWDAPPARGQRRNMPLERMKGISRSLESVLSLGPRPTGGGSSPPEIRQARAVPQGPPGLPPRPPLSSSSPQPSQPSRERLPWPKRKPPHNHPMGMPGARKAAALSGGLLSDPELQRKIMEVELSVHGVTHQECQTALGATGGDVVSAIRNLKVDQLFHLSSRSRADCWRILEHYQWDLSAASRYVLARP
# [7] = target: T2, Non-receptor tyrosine-protein kinase TNK1 (Homo sapiens); settings: at 1 µM
# [8] = target: Activated CDC42 kinase 1 (Homo sapiens) (UniProt Q07912); settings: at 0.1 µM
# [9] = target: Activated CDC42 kinase 1 (Homo sapiens) (UniProt Q07912); settings: at 1 µM
# [10] = target: High affinity nerve growth factor receptor (Homo sapiens) (UniProt P04629); settings: at 0.1 µM
# [11] = target: High affinity nerve growth factor receptor (Homo sapiens) (UniProt P04629); settings: at 1 µM
# [12] = target: BDNF/NT-3 growth factors receptor (Homo sapiens) (UniProt Q16620); settings: at 0.1 µM
# [13] = target: BDNF/NT-3 growth factors receptor (Homo sapiens) (UniProt Q16620); settings: at 1 µM
# [14] = target: NT-3 growth factor receptor (Homo sapiens) (UniProt Q16288); settings: at 0.1 µM
# [15] = target: NT-3 growth factor receptor (Homo sapiens) (UniProt Q16288); settings: at 1 µM
# [16] = target: T3, Tyrosine-protein kinase TXK (Homo sapiens) (UniProt P42681); settings: at 0.1 µM
# T3 sequence (whole entry): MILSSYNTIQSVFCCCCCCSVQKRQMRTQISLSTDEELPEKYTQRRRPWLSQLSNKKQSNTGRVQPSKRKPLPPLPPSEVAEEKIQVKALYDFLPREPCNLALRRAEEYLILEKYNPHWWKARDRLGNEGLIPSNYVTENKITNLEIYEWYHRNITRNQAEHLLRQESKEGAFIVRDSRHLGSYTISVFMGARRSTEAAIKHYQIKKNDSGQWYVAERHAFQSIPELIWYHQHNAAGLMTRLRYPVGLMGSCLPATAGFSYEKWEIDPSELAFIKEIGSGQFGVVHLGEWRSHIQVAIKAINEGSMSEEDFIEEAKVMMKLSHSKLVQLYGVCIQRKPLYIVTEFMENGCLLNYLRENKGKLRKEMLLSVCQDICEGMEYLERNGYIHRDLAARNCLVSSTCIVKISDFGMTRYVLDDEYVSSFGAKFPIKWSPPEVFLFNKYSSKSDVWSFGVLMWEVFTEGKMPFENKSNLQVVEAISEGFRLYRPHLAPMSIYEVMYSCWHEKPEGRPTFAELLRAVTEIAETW
# [17] = target: T3, Tyrosine-protein kinase TXK (Homo sapiens); settings: at 1 µM
# [18] = target: Non-receptor tyrosine-protein kinase TYK2 (Homo sapiens) (UniProt P29597); settings: at 0.1 µM;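 note: each value is a mean of the inhibition readings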
# [19] = target: T4, Dual specificity protein kinase TTK (Homo sapiens) (UniProt P33981); settings: at 1 µM;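 note: reported figures are mean TTK inhibition at 1 µM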
# T4 sequence (whole entry): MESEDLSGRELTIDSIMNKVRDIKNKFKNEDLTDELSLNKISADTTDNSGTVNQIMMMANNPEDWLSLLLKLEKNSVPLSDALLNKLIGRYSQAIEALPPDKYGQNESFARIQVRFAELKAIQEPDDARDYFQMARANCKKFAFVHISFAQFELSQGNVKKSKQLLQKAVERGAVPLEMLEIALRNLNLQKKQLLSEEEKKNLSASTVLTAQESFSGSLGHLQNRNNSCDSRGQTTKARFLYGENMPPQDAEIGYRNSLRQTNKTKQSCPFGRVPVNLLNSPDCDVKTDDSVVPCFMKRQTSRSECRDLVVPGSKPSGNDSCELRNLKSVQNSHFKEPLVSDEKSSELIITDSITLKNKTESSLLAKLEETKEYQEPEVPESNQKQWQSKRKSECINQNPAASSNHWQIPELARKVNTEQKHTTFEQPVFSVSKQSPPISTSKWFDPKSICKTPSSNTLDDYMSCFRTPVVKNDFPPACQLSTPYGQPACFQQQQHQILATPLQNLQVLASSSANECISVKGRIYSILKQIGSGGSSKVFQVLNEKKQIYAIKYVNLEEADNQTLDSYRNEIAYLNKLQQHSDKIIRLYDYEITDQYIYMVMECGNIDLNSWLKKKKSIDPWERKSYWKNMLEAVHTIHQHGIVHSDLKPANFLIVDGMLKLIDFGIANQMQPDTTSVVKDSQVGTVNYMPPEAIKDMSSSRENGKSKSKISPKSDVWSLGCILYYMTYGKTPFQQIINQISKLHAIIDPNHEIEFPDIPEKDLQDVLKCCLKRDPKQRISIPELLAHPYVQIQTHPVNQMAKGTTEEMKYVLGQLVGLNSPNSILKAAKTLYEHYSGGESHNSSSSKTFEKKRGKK
# [20] = target: T5, Aurora kinase A (Homo sapiens) (UniProt O14965); settings: at 0.1 µM;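 note: each reported value is a mean percent inhibition of Aurora-A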
# T5 sequence (whole entry): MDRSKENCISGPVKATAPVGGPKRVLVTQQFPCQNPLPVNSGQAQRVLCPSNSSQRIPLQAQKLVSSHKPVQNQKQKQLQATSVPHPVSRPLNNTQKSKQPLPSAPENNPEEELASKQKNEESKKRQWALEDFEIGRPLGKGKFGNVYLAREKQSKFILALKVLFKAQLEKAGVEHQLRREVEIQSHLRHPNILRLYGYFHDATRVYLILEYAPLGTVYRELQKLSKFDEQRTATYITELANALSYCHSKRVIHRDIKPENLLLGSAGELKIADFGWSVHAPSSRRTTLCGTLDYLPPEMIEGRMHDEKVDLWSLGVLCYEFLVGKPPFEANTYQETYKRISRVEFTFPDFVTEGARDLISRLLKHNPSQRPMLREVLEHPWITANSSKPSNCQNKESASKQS
# Sequence of BDNF/NT-3 growth factors receptor (Homo sapiens) (Q16620 32-822 limits assumed): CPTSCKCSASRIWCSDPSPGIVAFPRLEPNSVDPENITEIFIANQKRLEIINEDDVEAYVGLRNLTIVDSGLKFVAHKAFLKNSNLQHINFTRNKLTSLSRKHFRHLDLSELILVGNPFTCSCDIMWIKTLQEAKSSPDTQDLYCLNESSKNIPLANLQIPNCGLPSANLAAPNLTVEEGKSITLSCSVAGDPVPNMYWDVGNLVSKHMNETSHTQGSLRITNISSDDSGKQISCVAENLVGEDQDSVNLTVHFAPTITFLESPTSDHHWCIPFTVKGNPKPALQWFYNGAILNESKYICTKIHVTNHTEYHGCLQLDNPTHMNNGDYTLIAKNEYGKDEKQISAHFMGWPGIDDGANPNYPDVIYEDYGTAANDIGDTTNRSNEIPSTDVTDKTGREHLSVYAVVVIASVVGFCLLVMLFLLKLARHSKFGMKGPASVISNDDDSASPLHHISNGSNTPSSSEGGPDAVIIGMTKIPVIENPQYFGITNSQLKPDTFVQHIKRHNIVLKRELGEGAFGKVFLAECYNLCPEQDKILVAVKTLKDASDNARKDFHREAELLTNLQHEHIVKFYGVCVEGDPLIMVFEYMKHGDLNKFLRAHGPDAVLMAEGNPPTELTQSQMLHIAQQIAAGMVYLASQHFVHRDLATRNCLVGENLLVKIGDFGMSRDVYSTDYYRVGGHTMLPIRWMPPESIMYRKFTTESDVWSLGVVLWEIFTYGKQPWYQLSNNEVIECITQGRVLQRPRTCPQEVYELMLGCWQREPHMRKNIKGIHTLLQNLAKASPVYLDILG
# Sequence of Non-receptor tyrosine-protein kinase TYK2 (Homo sapiens) (P29597 whole entry): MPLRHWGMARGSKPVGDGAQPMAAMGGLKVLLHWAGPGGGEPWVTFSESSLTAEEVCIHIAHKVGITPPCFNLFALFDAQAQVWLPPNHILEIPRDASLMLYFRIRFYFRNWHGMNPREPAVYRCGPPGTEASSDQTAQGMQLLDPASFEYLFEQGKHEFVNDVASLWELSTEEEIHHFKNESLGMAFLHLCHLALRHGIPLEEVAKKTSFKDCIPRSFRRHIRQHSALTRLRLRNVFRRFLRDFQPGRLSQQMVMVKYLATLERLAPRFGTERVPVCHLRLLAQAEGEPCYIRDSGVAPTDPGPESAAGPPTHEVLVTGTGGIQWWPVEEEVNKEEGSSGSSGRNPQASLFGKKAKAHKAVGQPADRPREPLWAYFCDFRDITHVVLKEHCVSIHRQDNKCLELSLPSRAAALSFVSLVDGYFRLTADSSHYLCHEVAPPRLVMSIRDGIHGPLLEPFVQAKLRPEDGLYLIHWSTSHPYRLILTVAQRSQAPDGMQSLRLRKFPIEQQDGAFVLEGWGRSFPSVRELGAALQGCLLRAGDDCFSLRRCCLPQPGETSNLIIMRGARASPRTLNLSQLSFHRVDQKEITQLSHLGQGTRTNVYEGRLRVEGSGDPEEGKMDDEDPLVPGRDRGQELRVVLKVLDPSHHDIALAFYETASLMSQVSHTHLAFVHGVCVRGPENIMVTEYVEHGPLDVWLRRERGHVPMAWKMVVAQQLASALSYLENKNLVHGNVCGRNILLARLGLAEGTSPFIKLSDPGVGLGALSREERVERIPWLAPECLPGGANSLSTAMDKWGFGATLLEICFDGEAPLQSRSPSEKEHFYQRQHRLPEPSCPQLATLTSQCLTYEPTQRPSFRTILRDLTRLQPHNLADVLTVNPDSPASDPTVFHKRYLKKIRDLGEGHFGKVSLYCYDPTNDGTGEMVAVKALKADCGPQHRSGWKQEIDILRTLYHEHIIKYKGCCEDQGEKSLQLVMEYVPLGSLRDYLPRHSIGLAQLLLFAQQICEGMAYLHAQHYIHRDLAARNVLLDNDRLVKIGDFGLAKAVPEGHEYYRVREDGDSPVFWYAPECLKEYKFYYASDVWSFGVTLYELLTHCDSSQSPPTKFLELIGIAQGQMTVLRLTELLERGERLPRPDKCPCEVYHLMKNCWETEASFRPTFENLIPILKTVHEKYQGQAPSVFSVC
# Sequence of NT-3 growth factor receptor (Homo sapiens) (Q16288 32-839 limits assumed): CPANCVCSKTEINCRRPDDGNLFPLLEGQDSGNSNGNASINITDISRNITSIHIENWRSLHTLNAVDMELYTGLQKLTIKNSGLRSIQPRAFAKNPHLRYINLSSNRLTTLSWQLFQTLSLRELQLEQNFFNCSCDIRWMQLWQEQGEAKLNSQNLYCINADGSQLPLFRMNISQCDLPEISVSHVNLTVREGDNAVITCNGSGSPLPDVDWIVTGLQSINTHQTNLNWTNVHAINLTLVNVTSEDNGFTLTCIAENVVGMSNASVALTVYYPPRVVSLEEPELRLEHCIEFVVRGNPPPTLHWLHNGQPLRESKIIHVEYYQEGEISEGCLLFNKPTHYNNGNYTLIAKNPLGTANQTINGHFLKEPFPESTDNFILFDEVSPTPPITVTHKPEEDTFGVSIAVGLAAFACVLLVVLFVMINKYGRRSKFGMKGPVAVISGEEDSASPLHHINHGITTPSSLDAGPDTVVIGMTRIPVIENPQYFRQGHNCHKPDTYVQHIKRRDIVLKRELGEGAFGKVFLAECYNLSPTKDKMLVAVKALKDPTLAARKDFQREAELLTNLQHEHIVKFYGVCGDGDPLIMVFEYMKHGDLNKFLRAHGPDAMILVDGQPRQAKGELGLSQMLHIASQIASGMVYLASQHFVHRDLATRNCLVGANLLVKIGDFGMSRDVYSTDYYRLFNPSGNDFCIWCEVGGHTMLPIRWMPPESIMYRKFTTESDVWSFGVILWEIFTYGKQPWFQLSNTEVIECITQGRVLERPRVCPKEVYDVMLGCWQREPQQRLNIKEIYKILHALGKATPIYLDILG
# Sequence of Angiopoietin-1 receptor (Homo sapiens) (Q02763 whole entry): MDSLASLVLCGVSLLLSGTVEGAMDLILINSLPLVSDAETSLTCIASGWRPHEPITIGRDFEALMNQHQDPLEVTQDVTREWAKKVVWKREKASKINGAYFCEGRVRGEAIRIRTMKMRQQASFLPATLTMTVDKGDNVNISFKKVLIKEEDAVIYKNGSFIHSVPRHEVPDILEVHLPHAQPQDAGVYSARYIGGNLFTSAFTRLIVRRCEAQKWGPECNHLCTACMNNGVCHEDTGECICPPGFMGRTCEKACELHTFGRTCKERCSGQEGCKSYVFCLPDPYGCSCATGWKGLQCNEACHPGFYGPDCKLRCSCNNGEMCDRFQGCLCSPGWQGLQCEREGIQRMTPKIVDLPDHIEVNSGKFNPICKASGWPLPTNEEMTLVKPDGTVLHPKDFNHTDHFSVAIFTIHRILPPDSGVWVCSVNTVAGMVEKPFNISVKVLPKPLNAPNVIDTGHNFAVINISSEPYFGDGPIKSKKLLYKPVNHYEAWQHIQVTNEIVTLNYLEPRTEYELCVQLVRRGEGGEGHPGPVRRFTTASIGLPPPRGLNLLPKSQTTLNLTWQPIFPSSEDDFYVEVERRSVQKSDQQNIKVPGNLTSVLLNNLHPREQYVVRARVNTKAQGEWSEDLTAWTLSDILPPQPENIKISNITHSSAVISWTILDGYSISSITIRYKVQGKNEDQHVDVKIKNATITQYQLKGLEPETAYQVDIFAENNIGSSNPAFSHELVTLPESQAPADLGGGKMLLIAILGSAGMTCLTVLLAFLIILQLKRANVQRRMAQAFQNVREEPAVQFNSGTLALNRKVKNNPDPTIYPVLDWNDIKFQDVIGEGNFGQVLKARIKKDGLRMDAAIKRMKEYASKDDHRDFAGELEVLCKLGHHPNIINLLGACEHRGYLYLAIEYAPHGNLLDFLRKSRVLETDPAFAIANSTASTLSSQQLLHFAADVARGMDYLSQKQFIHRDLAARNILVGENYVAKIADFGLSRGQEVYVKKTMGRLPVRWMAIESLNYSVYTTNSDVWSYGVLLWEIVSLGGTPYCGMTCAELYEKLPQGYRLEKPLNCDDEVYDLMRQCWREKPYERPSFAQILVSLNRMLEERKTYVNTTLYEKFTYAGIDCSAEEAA
# Sequence of High affinity nerve growth factor receptor (Homo sapiens) (P04629 33-796 limits assumed): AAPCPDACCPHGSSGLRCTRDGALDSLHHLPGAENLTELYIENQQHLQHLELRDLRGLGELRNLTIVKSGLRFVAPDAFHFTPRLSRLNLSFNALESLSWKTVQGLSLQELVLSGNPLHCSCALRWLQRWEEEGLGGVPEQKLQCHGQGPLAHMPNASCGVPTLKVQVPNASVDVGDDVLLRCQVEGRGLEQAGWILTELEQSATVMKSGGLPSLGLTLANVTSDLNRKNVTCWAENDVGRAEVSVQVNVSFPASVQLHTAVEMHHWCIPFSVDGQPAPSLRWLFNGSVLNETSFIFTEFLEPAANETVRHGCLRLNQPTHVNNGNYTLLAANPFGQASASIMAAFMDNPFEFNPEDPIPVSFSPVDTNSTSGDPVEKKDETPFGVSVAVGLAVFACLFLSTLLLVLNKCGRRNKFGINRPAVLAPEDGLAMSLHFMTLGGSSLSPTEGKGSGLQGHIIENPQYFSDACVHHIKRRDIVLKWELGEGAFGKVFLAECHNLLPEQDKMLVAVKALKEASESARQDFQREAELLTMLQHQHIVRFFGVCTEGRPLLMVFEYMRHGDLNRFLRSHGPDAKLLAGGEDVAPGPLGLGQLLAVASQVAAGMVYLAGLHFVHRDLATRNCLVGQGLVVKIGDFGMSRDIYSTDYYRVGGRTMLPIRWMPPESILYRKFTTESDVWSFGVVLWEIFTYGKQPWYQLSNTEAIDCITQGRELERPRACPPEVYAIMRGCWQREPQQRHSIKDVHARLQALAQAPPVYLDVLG
structure (smiles),measurement,setting,value
COc1cccc(-n2nc(C)c3c(N/N=C(\C)c4ccncc4)ncnc32)c1,inhibition,[1],2.38%
same,inhibition,[2],1.82%
same,inhibition,[3],3.53%
same,inhibition,[4],0.73%
same,inhibition,[5],2.25%
same,inhibition,[6],-1.41%
same,inhibition,[7],0.13%
same,inhibition,[8],-0.22%
same,inhibition,[9],0.84%
same,inhibition,[10],0.99%
same,inhibition,[11],2.57%
same,inhibition,[12],-1.2%
same,inhibition,[13],0.69%
same,inhibition,[14],-2.28%
same,inhibition,[15],-0.38%
same,inhibition,[16],3.18%
same,inhibition,[17],2.67%
same,inhibition,[18],0.67%
same,inhibition,[19],2.24%
same,inhibition,[20],1.27%
CCn1c(-c2nonc2N)nc2c(C#CC(C)(C)O)nc(OCCNC)cc21,inhibition,[1],0.91%
same,inhibition,[2],5.49%
same,inhibition,[3],3.22%
same,inhibition,[4],2.67%
same,inhibition,[5],6.8%
same,inhibition,[6],0.64%
same,inhibition,[7],3.22%
same,inhibition,[8],0.83%
same,inhibition,[9],1.43%
same,inhibition,[10],3.54%
same,inhibition,[11],6.23%
same,inhibition,[12],3.15%
same,inhibition,[13],3.59%
same,inhibition,[14],1.5%
same,inhibition,[15],2.5%
same,inhibition,[16],3.81%
same,inhibition,[17],2.46%
same,inhibition,[18],-0.47%
same,inhibition,[19],9.85%
same,inhibition,[20],1.75%
Cc1nc(-c2ccccc2)n2nc(NCCCN3CCOCC3)ncc12,inhibition,[1],3.52%
same,inhibition,[2],2.69%
same,inhibition,[3],3.32%
same,inhibition,[4],4.19%
same,inhibition,[5],5.74%
same,inhibition,[6],1.98%
same,inhibition,[7],2.53%
same,inhibition,[8],0.58%
same,inhibition,[9],1.15%
same,inhibition,[10],0.31%
same,inhibition,[11],5.06%
same,inhibition,[12],1.8%
same,inhibition,[13],3.5%
same,inhibition,[14],2.73%
same,inhibition,[15],2.25%
same,inhibition,[16],4.46%
same,inhibition,[17],3.59%
same,inhibition,[18],-3.48%
same,inhibition,[19],5.84%
same,inhibition,[20],3.52%
Cc1ccc(Nc2ccnc(Nc3cccc(C(N)=O)c3)n2)cc1O,inhibition,[1],14.2%
same,inhibition,[2],18%
same,inhibition,[3],57.1%
same,inhibition,[4],4.56%
same,inhibition,[5],39.7%
same,inhibition,[6],8.82%
same,inhibition,[7],52.1%
same,inhibition,[8],3.73%
same,inhibition,[9],28.8%
same,inhibition,[10],4.38%
same,inhibition,[11],6.07%
same,inhibition,[12],4.59%
same,inhibition,[13],21.6%
same,inhibition,[14],3.13%
same,inhibition,[15],11.5%
same,inhibition,[16],10.1%
same,inhibition,[17],43.7%
same,inhibition,[18],-1.77%
same,inhibition,[19],16.3%
same,inhibition,[20],14.3%
COc1cc2ncn(-c3cc(OCc4ccccc4S(C)(=O)=O)c(C#N)s3)c2cc1OC,inhibition,[1],-2.95%
same,inhibition,[2],7.94%
same,inhibition,[3],35.5%
same,inhibition,[4],5.63%
same,inhibition,[5],14.6%
same,inhibition,[6],38.6%
same,inhibition,[7],77.9%
same,inhibition,[8],6.02%
same,inhibition,[9],38%
same,inhibition,[10],5.48%
same,inhibition,[11],18.8%
same,inhibition,[12],15%
same,inhibition,[13],57.2%
same,inhibition,[14],12.9%
same,inhibition,[15],56.1%
same,inhibition,[16],10.8%
same,inhibition,[17],42.5%
same,inhibition,[18],-7.35%
same,inhibition,[19],11.1%
same,inhibition,[20],12.4%
